# According to PubChem BioAssay (NCI):
# The panel holds about 83,000 compounds, 20% with a hit somewhere; the sample as a whole holds those more often.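 Assay: single dose, 48 h. Readout: percent growth (0 = no net growth; negative = cell death). Active: <10.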 Unmarked numbers belong to inactive results. Activity calls are given as the source filed them.
# Key:
# Assay in all cases: NCI-60 one-dose screen, 48 h (100 = growth as untreated, 0 = no growth, -100 = all killed)
# [1] = test system: RPMI-8226 leukemia; details: 10 µM unless noted
# [2] = test system: OVCAR-8 ovarian; details: 10 µM unless noted
# [3] = test system: OVCAR-5 ovarian; details: 10 µM unless noted
# [4] = test system: OVCAR-4 ovarian; details: 10 µM unless noted
# [5] = test system: IGROV1 ovarian; details: 10 µM unless noted
# [6] = test system: OVCAR-3 ovarian; details: 10 µM unless noted
# [7] = test system: HS 578T breast; details: 10 µM unless noted
# [8] = test system: NCI/ADR-RES ovarian; details: 10 µM unless noted
# [9] = test system: T-47D breast; details: 10 µM unless noted
# [10] = test system: BT-549 breast; details: 10 µM unless noted
# [11] = test system: MDA-MB-435 melanoma; details: 10 µM unless noted
# [12] = test system: SW-620 colon; details: 10 µM unless noted
# [13] = test system: MCF7 breast; details: 10 µM
# [14] = test system: HCT-116 colon; details: 10 µM unless noted
# [15] = test system: HCC-2998 colon; details: 10 µM unless noted
# [16] = test system: KM12 colon; details: 10 µM unless noted
Compound,growth [1],growth [2],growth [3],growth [4],growth [5],growth [6],growth [7],growth [8],growth [9],growth [10],growth [11],growth [12],growth [13],growth [14],growth [15],growth [16]
COc1ccc(/C(C#N)=C/c2nc3c(N4CCOCC4)nc(Cl)nc3n2C)cc1OC,-7.23% (active),14.5%,33.3%,-25% (active),3.01% (active),-86.1% (active),13.2%,11.7%,-17.1% (active),-15.7% (active),-64.5% (active),-53.7% (active),6.49% (active),-73.2% (active),2.12% (active),-0.417% (active)
NCCOc1ncccc1/C=C1\c2ccccc2-c2ccc([N+](=O)[O-])cc21,-21.5% (active),-13% (active),-72.8% (active),-69.2% (active),-80.2% (active),-77.7% (active),-5.23% (active),-45.4% (active),-30.4% (active),-17.2% (active),-70.5% (active),-50.3% (active),-42% (active),-74.6% (active),-82.2% (active),-51.5% (active)
COc1cc(/C=C2\CN(S(=O)(=O)c3ccccc3)C/C(=C\c3cc(CN4CCCC4)c(O)c(OC)c3)C2=O)cc(CN2CCCC2)c1O,-13.3% (active),19.2%,-9.14% (active),34.8%,-27.6% (active),11.1%,33.6%,92.7%,32.3%,33.5%,-37.1% (active),4.93% (active),5.38% (active),-81.1% (active),-87.9% (active),-56.3% (active)
CCCN1C(=O)N(CCC)C2C1NN=c1s/c(=C3\C(=O)N(C(C)C)c4ccccc43)c(=O)n12 (stereo not drawn),61.2%,58.4%,76%,42.9%,41.5%,-15% (active),30.3%,44.5%,28.1%,47.7%,-7.13% (active),35.9%,15.4%,20%,65.3%,26.9%
COc1ccccc1C1=C(Br)C(=O)c2nc(C)ccc2C1=O,104%,96.8%,110%,97.8%,97.3%,81%,104%,107%,69.6%,90.4%,104%,87.9%,90.8%,92.1%,102%,103%
Cc1cccc2c(=O)c3c(sc12)c(NCCN)nc1ccccc13,-37.9% (active),-25% (active),-46.9% (active),-24.4% (active),-70.1% (active),-89.6% (active),37.1%,-45.5% (active),-50.2% (active),72.1%,-93.9% (active),-77.6% (active),-82.1% (active),-93.9% (active),-77.8% (active),-90.5% (active)
Cc1ccc2c(n1)C(=O)C(Oc1ccc(Br)cc1)=CC2=O,78.7%,92.3%,114%,94.5%,104%,84.2%,100%,95.8%,59.2%,–,101%,94%,85.6%,87.3%,101%,102%
NC(CCc1nc2ccccc2c(=O)[nH]1)C(=O)O (stereo not drawn),101%,104%,105%,103%,99.1%,119%,102%,110%,108%,97%,100%,102%,105%,105%,107%,112%
COc1cc(/C(C#N)=C/c2nc3c(N4CCOCC4)nc(Cl)nc3n2C)cc(OC)c1OC,7.11% (active),21.8%,34.6%,21.9%,8.43% (active),0.593% (active),0.385% (active),8.53% (active),33.9%,20.7%,-48.5% (active),19.8%,6.74% (active),4.75% (active),7.16% (active),1.09% (active)
